# Measurements: ChEMBL document CHEMBL1201862, “PubChem BioAssay data set” (2004)
# The whole screen tested about 400,000 compounds, of which about 2,100 (0.53%) were called active. About 14% were inconclusive and are not listed. The rule behind the calls is not given here. For the sample, actives were picked, then their nearest neighbours and some compounds at random.
# Target: Ataxin-2 (Homo sapiens) (UniProt Q99700)
# Experiment: qHTS for Inhibitors of ATXN expression.
# Type: functional
# Chain of Ataxin-2 (Homo sapiens) (Q99700 whole entry): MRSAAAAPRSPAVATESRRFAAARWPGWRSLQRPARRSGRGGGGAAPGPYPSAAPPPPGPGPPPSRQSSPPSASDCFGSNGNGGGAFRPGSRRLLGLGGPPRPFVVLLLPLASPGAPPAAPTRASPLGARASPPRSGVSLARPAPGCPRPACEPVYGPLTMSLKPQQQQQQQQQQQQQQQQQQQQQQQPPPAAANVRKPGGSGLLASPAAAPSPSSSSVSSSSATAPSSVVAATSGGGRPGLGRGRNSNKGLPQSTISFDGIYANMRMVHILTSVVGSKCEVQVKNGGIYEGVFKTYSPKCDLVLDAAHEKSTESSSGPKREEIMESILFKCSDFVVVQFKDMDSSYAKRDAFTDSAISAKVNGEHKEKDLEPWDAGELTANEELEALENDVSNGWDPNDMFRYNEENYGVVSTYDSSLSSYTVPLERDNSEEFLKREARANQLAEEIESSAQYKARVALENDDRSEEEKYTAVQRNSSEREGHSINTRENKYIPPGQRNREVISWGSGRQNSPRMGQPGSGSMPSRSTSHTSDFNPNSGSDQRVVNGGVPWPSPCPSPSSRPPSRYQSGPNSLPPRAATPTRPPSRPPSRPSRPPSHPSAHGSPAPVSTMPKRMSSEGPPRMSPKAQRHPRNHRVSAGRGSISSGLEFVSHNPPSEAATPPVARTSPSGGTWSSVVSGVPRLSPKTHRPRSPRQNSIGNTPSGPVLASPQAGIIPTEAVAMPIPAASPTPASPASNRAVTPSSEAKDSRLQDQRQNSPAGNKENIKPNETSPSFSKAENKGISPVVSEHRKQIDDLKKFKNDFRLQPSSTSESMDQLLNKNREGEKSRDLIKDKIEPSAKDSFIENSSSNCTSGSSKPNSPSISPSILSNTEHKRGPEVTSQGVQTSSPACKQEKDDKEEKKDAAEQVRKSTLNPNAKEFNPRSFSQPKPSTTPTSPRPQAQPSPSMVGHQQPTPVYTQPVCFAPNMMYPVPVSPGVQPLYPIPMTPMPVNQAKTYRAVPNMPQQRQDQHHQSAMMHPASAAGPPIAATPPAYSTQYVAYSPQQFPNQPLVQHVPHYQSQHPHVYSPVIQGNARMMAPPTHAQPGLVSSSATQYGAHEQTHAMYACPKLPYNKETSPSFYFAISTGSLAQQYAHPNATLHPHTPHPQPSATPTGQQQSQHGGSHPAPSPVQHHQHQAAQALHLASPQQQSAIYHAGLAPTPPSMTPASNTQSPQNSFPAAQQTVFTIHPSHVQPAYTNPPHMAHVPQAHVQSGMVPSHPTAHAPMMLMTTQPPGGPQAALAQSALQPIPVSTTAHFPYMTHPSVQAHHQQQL
row,Structure (SMILES),Potency
1,O=[N+]([O-])c1cc([N+](=O)[O-])c2[nH]nc(-c3ccccc3)c2c1,inactive
2,COCc1cc(C)nc2sc(C(=O)Nc3ccccc3C)c(N)c12,inactive
3,CCC(CO)Oc1cc(NCc2ccccc2C(F)(F)F)c2ncn(C(C)C)c2c1 (centres undefined),25.1 µM (active)
4,CC(C(=O)NC1CCCCC1)N(Cc1ccc(F)cc1)C(=O)c1snc(C(N)=O)c1N (centres undefined),inactive
5,Cc1cc(=O)oc2c3c(ccc12)OCN(Cc1ccc(Cl)cc1)C3,inactive
6,COCCn1c(SCC(=O)NCc2ccc(OC)c(OC)c2)nc2ccccc21,inactive
7,COc1ccc(C2C=C(c3ccccc3)Nc3nnnn32)cc1 (centres undefined),inactive
8,N=c1c(C(=O)NC2CCCCC2)cc2c(=O)n3ccccc3nc2n1Cc1ccccc1,inactive
9,O=C(O)/C=C/c1cn(Cc2ccccc2)nc1-c1cccs1,inactive
10,Cc1cc(C)n(-c2ccc(C(=O)N3CCC(CO)(Cc4ccccc4)CC3)cc2)n1,inactive
11,Cc1ccccc1NCc1ccc([N+](=O)[O-])s1,inactive
12,CCOC(=O)c1cc2c(=O)n3ccccc3nc2n(Cc2ccco2)/c1=N\C(=O)c1cccc(F)c1,inactive
13,CCOC(=O)C1(CCOc2ccccc2)CCN(Cc2ccc(C#CCCO)cc2)CC1,inactive
14,c1ccc(CNc2nc(NCCOc3ccccc3)c3sccc3n2)cc1,22.4 µM (active)
15,NC(Cc1ccc(Cl)cc1)c1csc(Nc2cc(Oc3ccccc3)ncn2)n1 (centres undefined),35.5 µM (active)
16,COCCCn1c(=O)/c(=C\c2ccc(OC(F)F)c(OC)c2)s/c1=C(/C#N)C(N)=O,inactive
17,N#Cc1c(-c2ccccc2F)cc(C2CC2)nc1SCC(=O)c1cccs1,inactive
18,NC(=S)N/N=C1\CCOc2ccc(Cl)cc21,22.4 µM (active)
19,COc1ccccc1N1CCN(c2nc(CNC(=O)C3CC34CCCC4)nc3ccccc23)CC1 (centres undefined),35.5 µM (active)
20,O=C(OCCOc1cccc(Cl)c1)c1ccc2ncsc2c1,inactive
21,O=[N+]([O-])c1ccc(-c2nc(-c3ccncc3)no2)cc1,inactive
22,COc1ccc(Cl)cc1C(=O)NNC(=O)c1[nH]nc2ccccc12,inactive
23,CCc1cc2c(-c3ccccc3)cc(=O)oc2c2c1OCN(Cc1ccc(F)cc1)C2,inactive

row,Structure (SMILES),Potency
1,Cc1ccc(C(=O)Nc2ccc(S(=O)(=O)Nc3ncccn3)cc2)cc1[N+](=O)[O-],inactive
2,Cc1ccc(S(=O)(=O)NN=C2CCc3ccccc32)cc1,inactive
3,O=C(NNC(=O)c1cc2cc(Br)ccc2oc1=O)c1ccc(O)cc1O,inactive
4,CCCCCCN1C[C@H](n2cc(-c3ccc(F)cc3)nn2)[C@@H](O)C[C@@H]1c1ccc(C)cc1,39.8 µM (active)
5,CCOC(=O)c1cc2c(=O)n3ccccc3nc2n(Cc2ccco2)/c1=N/C(=O)c1ccc(OC)cc1,inactive
6,Oc1c(Cl)cc(Cl)cc1/C=N/NC(=S)NC1CC2C=CC1C2 (centres undefined),inactive
7,N#CC1=C(N)Oc2c(oc(CO)cc2=O)C1c1ccccc1[N+](=O)[O-] (centres undefined),inactive
8,Nc1nc(N)c2ncc(C(=O)CCc3ccccc3)nc2n1,inactive
9,CCN=C(S)N(CCc1c(C)[nH]c2ccc(C)cc12)Cc1cccnc1,inactive
10,O=C(CSc1ncccn1)N/N=C/c1ccccc1[N+](=O)[O-],inactive
11,Cc1ccc(NC(=O)c2[nH]cnc2C(=O)NCCCCCNC(=O)OC(C)(C)C)cc1,39.8 µM (active)
12,CC(C)C[C@H](NC(=O)c1[nH]cnc1C(=O)N[C@@H](C)c1ccccc1)C(=O)OCc1ccccc1,35.5 µM (active)
13,CC(C)=CCC[C@H](C)C[C@@H]1Cc2nc(S)nc(O)c2[C@@H](c2ccc(F)cc2)O1,28.2 µM (active)
14,O=C1NC[C@H](Cc2ccccc2)N(C[C@@H]2CCCN2C[C@H](Cc2ccccc2)N2C[C@H](Cc3ccccc3)N(CC3CCCCC3)C(=O)C2=O)C1=O,39.8 µM (active)
15,O=C(Nc1cccc(S(=O)(=O)N2CCCCCC2)c1)c1ccc(O)nc1,inactive
16,N=c1c(C(=O)NC2CCCC2)cc2c(=O)n3ccccc3nc2n1C1CCCCC1,inactive
17,Cc1ccc(Cn2c(C(CO)Nc3nc(-c4ccc(F)cc4)cs3)nc3ccccc32)cc1 (centres undefined),25.1 µM (active)
18,CN1CCN(CCOCCOc2c(Cl)cc(Cl)cc2Cl)CC1,inactive
19,O=S(=O)(Nc1nc2n(n1)C(c1ccc(F)cc1)C=C(c1ccccc1)N2)c1ccccc1 (centres undefined),inactive
20,COc1ccc(-n2nc3c(N4CCCC(C(=O)NCc5cccc(F)c5)C4)nnc(C)c3c2C)cc1 (centres undefined),20 µM (active)
21,C=CC[C@H](CC(=O)N(CCO)Cc1ccccc1)C(=O)N[C@@H](COC(=O)[C@@H](CC=C)Cc1ccc(F)cc1)Cc1ccccc1,28.2 µM (active)
22,COc1ccc(C2CC(c3cccs3)=NN2c2ccc(F)cc2)cc1OC (centres undefined),inactive
23,Cc1c(CC(=O)N2CCN(C(=O)C3COc4ccccc4O3)CC2)c(=O)oc2cc(O)c(Cl)cc12 (centres undefined),inactive

row,Structure (SMILES),Potency
1,Cc1cc(C(=O)Nc2ccc(Cl)c(S(=O)(=O)N3CCOCC3)c2)c2ccccc2n1,inactive
2,CC1Cc2ccccc2N1CC(=O)NC(=O)NC1CCCC1 (centres undefined),inactive
3,Cc1ccc(/N=C/c2nc(/C=C/c3cccc([N+](=O)[O-])c3)oc2O)cc1,39.8 µM (active)
4,CCc1nonc1NC(=O)COc1cc(C)c(Cl)c(C)c1,inactive
5,NCCCCCCNS(=O)(=O)c1cccc2c(Cl)cccc12,39.8 µM (active)
6,CCC(C)[C@@H](NC(=O)OC(C)(C)C)c1nnc(S(=O)(=O)Cc2cccc(C)c2)o1 (some centres undefined),22.4 µM (active)
7,COC(=O)c1ccc(S(=O)(=O)NCc2ccco2)o1,inactive
8,O=C(CCl)c1ccc(Cc2ncc(C(F)(F)F)cc2Cl)s1,39.8 µM (active)
9,Cc1cccc2c1-c1sc(C(=O)Nc3nccs3)cc1CO2,inactive
10,O=S(=O)(CCN1CCN(c2ccccn2)CC1)c1ccc(F)cc1,inactive
11,CCOc1ccccc1C1C(C(=O)OC)=CN(C)C=C1C(=O)OC,inactive
12,O=c1cc(-c2ccccc2)[nH]n1-c1ccc([N+](=O)[O-])cc1,20 µM (active)
13,CCOCCCn1c(=N)c(C(=O)NCc2cccnc2)cc2c(=O)n3cc(C)ccc3nc21,inactive
14,CCn1cc(C(=O)N2CCCC(N3CCN(c4cccc(C(F)(F)F)c4)CC3)C2)cn1 (centres undefined),inactive
15,CN1CCN(c2ccc(-c3ccc4ccccc4n3)cc2)CC1,inactive
16,CC1CCCN(C(=S)SCC(=O)c2cc(Br)cc(Br)c2O)C1 (centres undefined),inactive
17,O=C1C=CC2(O[C@H](c3ccccc3)[C@@H](c3ccccc3)O2)[C@H](Sc2ccccc2O)C1,2 µM (active)
18,O=S(=O)(NCC1CCN(Cc2ccccc2)CC1)c1ccccc1C(F)(F)F,inactive
19,CC(C)C[C@H](N)c1nnc(S(=O)(=O)Cc2cccc(F)c2)o1,39.8 µM (active)
20,CC(C)N1CCc2c(sc(NC(=O)c3cc4cc([N+](=O)[O-])ccc4s3)c2C(N)=O)C1,29.9 µM (active)
21,COc1ccc(-c2oc3ccccc3c(=O)c2OC(C)=O)cc1,inactive
22,O=C(Nc1cccc(-c2csc(Nc3ccc(Cl)cc3)n2)c1)c1cc([N+](=O)[O-])cc(C(F)(F)F)c1,35.5 µM (active)
23,COCCCNC(=O)c1cc2c(=O)n3cccc(C)c3nc2n(C(C)C)c1=N,inactive

row,Structure (SMILES),Potency
1,Cc1csc(N/N=C/c2ccccn2)n1,28.2 µM (active)
2,Cc1ccc(-c2nc(N)sc2C)cc1,inactive
3,CCCCNC(=O)NNc1nc(Cl)cc(C)c1C#N,inactive
4,Cc1cc(N2CCN(C)CC2)nc2ccc(NC(=O)Nc3cccc(Cl)c3)cc12,31.6 µM (active)
5,COc1cccc(/C=N/NC(=O)c2c(C)nc3ccc(Cl)cn23)c1OC,inactive
6,COc1ccc(CC2(CO)CCN(Cc3ccc4c(c3)CCO4)CC2)cc1,inactive
7,COC(=O)c1ccc(NC(=O)c2cccc(N3C(=O)C4C5C=CC(C6CC56)C4C3=O)c2)cc1 (centres undefined),39.8 µM (active)
8,COCCNC(=O)/C(C#N)=C/c1c(N2CCN(C)CC2)nc2ccccn2c1=O,inactive
9,CCOc1ccc(CCNC(=O)Cn2ncn3nc(-c4ccc(OC)cc4)cc3c2=O)cc1OCC,inactive
10,CCN(CC)c1ccc2c(Cl)cc(=O)oc2c1,inactive
11,COC(=O)NCC(c1cccnc1)N1CCN(c2ccccc2)CC1 (centres undefined),inactive
12,CC(=O)O[C@@H]1C[C@H]2C(C)(C)C(=O)C=C[C@]2(C)[C@H]2CC[C@@]3(C)[C@H](c4ccoc4)OC(=O)[C@H]4O[C@]43[C@@]21C,31.6 µM (active)
13,O=C(OCC(=O)c1ccc[nH]1)c1cncc(Br)c1,inactive
14,CCN1C(=O)c2cccc3c(S(=O)(=O)N(C)C)ccc1c23,inactive
15,CC[n+]1c(/C=C/c2ccc(OC(C)=O)c(OC)c2)ccc2ccccc21,22.4 µM (active)
16,Nc1c(C(=O)Nc2ccccc2)sc2nc(-c3ccco3)ccc12,inactive
17,COc1cc(/C=C2\C(=N)N3N=C(S(C)(=O)=O)SC3=NC2=O)ccc1OCCOc1ccccc1C,inactive
18,Cc1c2ccccc2nc2ccccc12,inactive
19,Oc1ccc(Br)cc1C1Nc2ccccc2S1 (centres undefined),inactive
20,Cc1cc(NC(=O)Nc2ccc(Cl)cc2)n(-c2ccccc2)n1,inactive
